Values joined by “and” are separate entries in the source; they are usually repeats but may differ in a detail not shown here. Identical values can stand only once.
Assays:
Test in all cases: growth inhibition (% activity, log2 RLU normalised to DMSO / staurosporine); higher = more growth inhibition
Settings in all cases: 33 µM
[1] = tested on: DIPGX29 (H3.3 K27M diffuse intrinsic pontine glioma line)
Outline: (§1)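 Approved drugs were tested in triplicate at a single final concentration of about 33 μM for 7 days at 37 °C, 5% CO2, on pHGG cell lines and H9-derived neural stem cells. Readout was CellTiter-Glo luminescence, log2-transformed and scaled per plate to % activity between solvent and positive control wells. The median over replicates gives the growth-inhibition value.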

[2] = tested on: DIPGX37 (H3.3 K27M diffuse intrinsic pontine glioma line)
Outline: as §1

[3] = tested on: DIPGX7 (H3.3 K27M diffuse intrinsic pontine glioma line)
Outline: as §1

[4] = tested on: DIPGX9 (diffuse intrinsic pontine glioma line)
Outline: as §1

[5] = tested on: HGGX39 (paediatric high-grade glioma line)
Outline: as §1

[6] = tested on: HGGX6 (H3.3 G34R paediatric high-grade glioma line)
Outline: as §1

[7] = tested on: HNSC
Outline: as §1

[8] = tested on: SUDIPGIV (diffuse intrinsic pontine glioma line)
Outline: as §1

[9] = tested on: SUDIPGVI (diffuse intrinsic pontine glioma line)
Outline: as §1

[10] = tested on: SUDIPGXIII (diffuse intrinsic pontine glioma line)
Outline: as §1

CN1c2ccccc2C(NCCCCCCC(=O)O)c2ccc(Cl)cc2S1(=O)=O (stereo not given)
growth inhibition [1]: -1.12%
growth inhibition [2]: -3.13%
growth inhibition [3]: -0.607%
growth inhibition [4]: 0.503%
growth inhibition [5]: -0.419%
growth inhibition [6]: 0.961%
growth inhibition [7]: -2.51%
growth inhibition [8]: -2.29%
growth inhibition [9]: -1.84%
growth inhibition [10]: 0.605%

OC(c1ccccc1)(c1ccccc1)C1CCNCC1
growth inhibition [1]: 0.581%
growth inhibition [2]: -0.7%
growth inhibition [3]: -0.982%
growth inhibition [4]: -0.0248%
growth inhibition [5]: -0.475%
growth inhibition [6]: 0.616%
growth inhibition [7]: -1.42%
growth inhibition [8]: -1.01%
growth inhibition [9]: 0.144%
growth inhibition [10]: 1.52%

O=C1CC[C@@]2(O)[C@H]3Cc4ccc(O)c5c4[C@@]2(CCN3CC2CC2)[C@H]1O5
growth inhibition [1]: 1.67%
growth inhibition [2]: 1.95%
growth inhibition [3]: 2.36%
growth inhibition [4]: 2.58%
growth inhibition [5]: 3.26%
growth inhibition [6]: 2.55%
growth inhibition [7]: 3.56%
growth inhibition [8]: 1.52%
growth inhibition [9]: 3.67%
growth inhibition [10]: -0.861%

N.N.[Cl][Pt][Cl]
growth inhibition [1]: -1.13%
growth inhibition [2]: 0.384%
growth inhibition [3]: 0.191%
growth inhibition [4]: 0.402%
growth inhibition [5]: -0.146%
growth inhibition [6]: -3.02%
growth inhibition [7]: -5.11%
growth inhibition [8]: -3%
growth inhibition [9]: -1.15%
growth inhibition [10]: 1.82%

CNC1CC(N)C(O)C(OC2OC(CO)C(O)C3OC4(OC(C(N)CO)C(O)C(O)C4O)OC23)C1O (stereo not given)
growth inhibition [1]: 4.68%
growth inhibition [2]: 1.71%
growth inhibition [3]: 0.134%
growth inhibition [4]: 3.12%
growth inhibition [5]: -0.261%
growth inhibition [6]: 1.68%
growth inhibition [7]: 1.11%
growth inhibition [8]: 3.64%
growth inhibition [9]: 1.16%
growth inhibition [10]: -0.132%

Cc1c(N)nc(C(CC(N)=O)NCC(N)C(N)=O)nc1C(=O)NC(C(=O)NC(C)C(O)C(C)C(=O)NC(C(=O)NCCc1nc(-c2nc(C(=O)NCCC[S+](C)C)cs2)cs1)C(C)O)C(O[C@@H]1O[C@@H](CO)[C@@H](O)[C@H](O)[C@@H]1O[C@H]1O[C@H](CO)[C@@H](O)[C@H](OC(N)=O)[C@@H]1O)c1cnc[nH]1 (stereo not given in full)
growth inhibition [1]: 3.71%
growth inhibition [2]: 5.42%
growth inhibition [3]: 1.63%
growth inhibition [4]: 17.8%
growth inhibition [5]: 8.29%
growth inhibition [6]: 4.24%
growth inhibition [7]: 56.5%
growth inhibition [8]: 32.5%
growth inhibition [9]: 1.68%
growth inhibition [10]: 4.14%

CCC1(c2cccc(O)c2)CCCCN(C)C1 (stereo not given)
growth inhibition [1]: 0.813%
growth inhibition [2]: 0.766%
growth inhibition [3]: -0.204%
growth inhibition [4]: 0.246%
growth inhibition [5]: -0.148%
growth inhibition [6]: -2.47%
growth inhibition [7]: 18.5%
growth inhibition [8]: -0.915%
growth inhibition [9]: -3.26%
growth inhibition [10]: -1.39%

CCC1(c2ccc(N)cc2)CCC(=O)NC1=O (stereo not given)
growth inhibition [1]: -0.867%
growth inhibition [2]: 0.792%
growth inhibition [3]: 0.848%
growth inhibition [4]: 0.885%
growth inhibition [5]: 1.68%
growth inhibition [6]: 2.54%
growth inhibition [7]: -1.67%
growth inhibition [8]: -1.8%
growth inhibition [9]: 0.634%
growth inhibition [10]: -0.67%

CCN(C)C(=O)Oc1cccc([C@H](C)N(C)C)c1
growth inhibition [1]: -0.955%
growth inhibition [2]: -0.495%
growth inhibition [3]: 1.09%
growth inhibition [4]: 0.618%
growth inhibition [5]: 1.41%
growth inhibition [6]: 0.109%
growth inhibition [7]: 4.36%
growth inhibition [8]: -1.75%
growth inhibition [9]: -2.42%
growth inhibition [10]: -0.000881%

C[C@]12CC[C@H](O)CC1=CC[C@@H]1[C@@H]2CC[C@]2(C)C(=O)CC[C@@H]12
growth inhibition [1]: 2.61%
growth inhibition [2]: 1.45%
growth inhibition [3]: 2.22%
growth inhibition [4]: 1.17%
growth inhibition [5]: 3.44%
growth inhibition [6]: 4%
growth inhibition [7]: 3.63%
growth inhibition [8]: 2.37%
growth inhibition [9]: 3.47%
growth inhibition [10]: 1.67%

CC(C)c1c(CN(C)C(C)Cc2ccccc2)n(C)n(-c2ccccc2)c1=O (stereo not given)
growth inhibition [1]: 2.25%
growth inhibition [2]: 0.985%
growth inhibition [3]: 2.59%
growth inhibition [4]: -0.334%
growth inhibition [5]: -0.152%
growth inhibition [6]: -0.564%
growth inhibition [7]: 48.4%
growth inhibition [8]: 1.4%
growth inhibition [9]: -1.33%
growth inhibition [10]: 2.29%

NCCc1c[nH]c2ccc(O)cc12
growth inhibition [1]: -2.73%
growth inhibition [2]: 0.315%
growth inhibition [3]: -2.87%
growth inhibition [4]: -2.24%
growth inhibition [5]: -2.22%
growth inhibition [6]: -1.35%
growth inhibition [7]: -4.26%
growth inhibition [8]: 0.704%
growth inhibition [9]: -3.47%
growth inhibition [10]: 0.646%

CN(C)C(=O)Oc1ccc[n+](C)c1
growth inhibition [1]: 0.471%
growth inhibition [2]: -1.26%
growth inhibition [3]: -0.161%
growth inhibition [4]: 0.978%
growth inhibition [5]: 0.907%
growth inhibition [6]: 0.761%
growth inhibition [7]: -1.64%
growth inhibition [8]: 0.973%
growth inhibition [9]: 1.15%
growth inhibition [10]: -0.0947%

COc1cc2c(cc1OC)[C@@]13CCN4CC5=CCO[C@H]6CC(=O)N2[C@H]1[C@H]6[C@H]5C[C@H]43
growth inhibition [1]: -3.31%
growth inhibition [2]: 0.569%
growth inhibition [3]: 3.92%
growth inhibition [4]: 0.679%
growth inhibition [5]: 5.09%
growth inhibition [6]: -3.27%
growth inhibition [7]: 19.6%
growth inhibition [8]: 0.395%
growth inhibition [9]: 1.58%
growth inhibition [10]: 10.4%

NCC1(CC(=O)O)CCCCC1
growth inhibition [1]: 2.13% and 0.326%
growth inhibition [2]: 4.84% and 0.615%
growth inhibition [3]: 3.15% and 1.16%
growth inhibition [4]: -0.041% and -0.903%
growth inhibition [5]: 2.36% and -1.3%
growth inhibition [6]: 2.04% and -2.75%
growth inhibition [7]: 2.28% and -0.457%
growth inhibition [8]: 1.22% and -1.85%
growth inhibition [9]: 2.85% and -1.96%
growth inhibition [10]: -1.15% and -0.111%

Cc1cccc(Cc2c[nH]cn2)c1C
growth inhibition [1]: 1.63%
growth inhibition [2]: 3.84%
growth inhibition [3]: 4.17%
growth inhibition [4]: 3.18%
growth inhibition [5]: 5.48%
growth inhibition [6]: 2.59%
growth inhibition [7]: 4.93%
growth inhibition [8]: 6.05%
growth inhibition [9]: 6.15%
growth inhibition [10]: 0.33%

Cc1cccc(C)c1NC(=O)CN1CCCC1=O
growth inhibition [1]: -3.64%
growth inhibition [2]: -1.99%
growth inhibition [3]: -0.96%
growth inhibition [4]: -1.24%
growth inhibition [5]: -0.565%
growth inhibition [6]: -3.14%
growth inhibition [7]: 6.05%
growth inhibition [8]: -2.89%
growth inhibition [9]: -1.55%
growth inhibition [10]: -1.38%

O=S(=O)(F)Cc1ccccc1
growth inhibition [1]: 0.493%
growth inhibition [2]: -0.634%
growth inhibition [3]: -0.837%
growth inhibition [4]: -0.877%
growth inhibition [5]: -0.194%
growth inhibition [6]: -1.52%
growth inhibition [7]: -0.438%
growth inhibition [8]: -0.0165%
growth inhibition [9]: 1.21%
growth inhibition [10]: 0.305%

C[C@@H]1O[C@@H](O[C@H]2C[C@@H](O)[C@]3(CO)[C@H]4[C@H](O)C[C@]5(C)[C@@H](C6=CC(=O)OC6)CC[C@]5(O)[C@@H]4CC[C@]3(O)C2)[C@H](O)[C@H](O)[C@H]1O
growth inhibition [1]: 41.5%
growth inhibition [2]: 21.1%
growth inhibition [3]: 60.7%
growth inhibition [4]: 26.1%
growth inhibition [5]: 54.5%
growth inhibition [6]: 51.4%
growth inhibition [7]: 59.4%
growth inhibition [8]: 60.1%
growth inhibition [9]: 37.7%
growth inhibition [10]: 45.3%

Source: the supplement of paper PMC8253809
